Bioassay records from PubChem.
A selection: hits, their analogues and other compounds. The true share with any hit is near 7.2%.
Bfl-1 A1 inh = inhibitors of the anti-apoptotic protein A1, read as caspase activation | MEF A1-2A-BIM cells, Caspase-Glo 3/7 luminescence, 3 h; percent of clofoctol response, vehicle zero | 330,000 tested, 0.066% active | AID 2462 | caspase activation, % (concentration not given with the values);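 active = over half of replicate activation scores above 10%, or exactly half above 10 with the replicate mean above 10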
Efflux pump inh = inhibitors of Candida antifungal efflux pumps expressed in yeast; 330,000 tested, 0.44% active; S. cerevisiae Candida pump triplex, Nile Red efflux; inhibition, % at 10 µM;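 active = plate passing quality check with inhibition over a set limit, or well fluorescence over plate mean plus 4 SD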;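 note: Nile Red retained in pooled yeast measured as flow cytometry median fluorescence; 0% = buffer negative control and 100% = Enniatin B positive control; higher means more Nile Red kept so more efflux inhibition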
VLA-4 inh = inhibition in a human VLA-4 binding assay | P13612 | VLA-4 expressing cells, ligand binding flow cytometry | inhibition, % (about 7 µM as worked out from the volumes in the protocol) | 330,000 tested, 0.2% active; in the data active = inhibition above about 50%
AHR act = activates the human aryl hydrocarbon receptor. P35869. AHR-responsive luciferase reporter cells, luminescence. activation, % at 5 µM. 320,000 tested, 2.5% active; in the data active = activation above about 47%;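 note: 0% = vehicle wells and 100% = reference agonist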
SUMO Mot1 rescue = inhibitors of SUMOylation pathway: yeast Mot1-301 growth rescue. S. cerevisiae Mot1-301 growth rescue, ATP luminescence, 38.5C; percent above DMSO median, 100 means doubled. growth rescue, % at 18.8 µM. 320,000 tested, 1% active. AID 2716;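 active = every valid replicate shows activation above 250% relative to neutral control wells; inactive = the rest, any valid replicate at or below 250%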;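 note: OY570 slx delta 5 strain wells were the positive control but not used for scaling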
ALR H2O2 inh = inhibitors of human sulfhydryl oxidase ALR; purified ALR, DTT oxidation, H2O2 HRP-luminol luminescence; inhibition, % (test concentration not listed); 290,000 tested, 3.8% active; AID 485317;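 active = mean replicate inhibition above about 79%, with every replicate also reaching it, limit read from the data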
Cmpd fluor yeast = flagged as fluorescent in efflux inhibitor counter-screen. AID 588517. 1,700 tested, 4% active. shares compounds with Efflux pump inh. fluorescence ratio to DMSO, % at 10 µM. S. cerevisiae AD/pABC3, compound fluorescence, flow cytometry;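 active = fluorescence ratio to DMSO above its plate's cutoff, the plate mean ratio plus 5 SD, cut at about 210% in these data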;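 note: unstained yeast with no Nile Red so the signal is compound autofluorescence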
Mdr1 pump inh = inhibitors of Candida albicans Mdr1 efflux pump; shares compounds with Efflux pump inh; S. cerevisiae AD/CaMDR1, Nile Red efflux, flow cytometry; inhibition, % at 10 µM; 1,700 tested, 1% active; in the data active = inhibition above about 26%;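 note: 0% = DMSO vehicle and 100% = reference inhibitor; higher means more Nile Red retained so more efflux inhibition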
CaCdr2 efflux inh = blocks the Candida albicans Cdr2 efflux pump in yeast; shares compounds with Efflux pump inh; S. cerevisiae AD/CaCDR2, Nile Red retention, flow cytometry; Nile Red retention ratio vs DMSO, % at 10 µM; 1,700 tested, 4% active; AID 588520; in the data active = Nile Red retention ratio vs DMSO above about 190%;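 note: higher ratio means more blocking of Cdr2 efflux of the dye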
CaCdr1 efflux inh = blocks the Candida albicans Cdr1 efflux pump in yeast. shares compounds with Efflux pump inh. 1,700 tested, 1% active. inhibition, % at 10 µM. S. cerevisiae AD/CaCDR1, Nile Red efflux, flow cytometry. AID 588522;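 active = inhibition above the screen-wide mean plus twice its standard deviation, cut at about 32% in these data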
Active calls of the source: *; i = inactive; . = no result given; + = active, no number.

SMILES	Bfl-1 A1 inh	Efflux pump inh	VLA-4 inh	AHR act	SUMO Mot1 rescue	ALR H2O2 inh	Cmpd fluor yeast	Mdr1 pump inh	CaCdr2 efflux inh	CaCdr1 efflux inh
O=C(CCS(=O)(=O)c1ccccc1F)Nc1ccc(N2CCN(Cc3ccccc3)CC2)cc1	0	1.9*	-3	2	10	6	109	0	89	0
COc1ccc(N2CCN(C(CNC(=O)C(=O)NCc3ccc4c(c3)OCO4)c3ccco3)CC2)cc1 (centres undefined)	-1	0	-8	2	-18	-8	.	.	.	.
COC(=O)C(CC(=O)O)NCc1ccco1 (centres undefined)	0	0	22	-1	206	2	.	.	.	.
Cc1ccccc1NC(=S)N(CCN1CCCCCC1)Cc1cccs1	0	0	14	-3	7	-4	.	.	.	.
C/C(=N\NC(=O)c1cccc(S(=O)(=O)N2CCOCC2)c1)c1ccc(O)cc1	1	0	10	2	-1	.	.	.	.	.
CCCCCCCCCCOC(=O)Cn1c(COc2ccc(Cl)cc2)[n+](C)c2ccccc21	1	3.1*	6	0	-58	-21	115	0	222*	0
COC(=O)CC1C(=O)NCCN1C(=O)c1ccc(Cl)cc1 (centres undefined)	-1	0	0	-1	15	-6	.	.	.	.
COc1ccc2nc(NC(=O)c3cc(C)oc3C)sc2c1	-12	0	8	-7	-13	-7	.	.	.	.
Cc1ccc(S(=O)(=O)Nc2ccc(-n3cnnn3)cc2)cc1	-1	0.9*	-10	1	15	0	103	0	101	0
O=C(COC(=O)c1ccc(O)cc1)Nc1ccc(Cl)cc1	0	0	9	28	-17	-2	.	.	.	.
Cc1c(N=C2NC(=O)C(CC(=O)Nc3ccccc3)S2)c(=O)n(-c2ccccc2)n1C (centres undefined)	0	0	-4	0	-4	-3	.	.	.	.
c1ccc(C(c2ccccc2)c2noc(CN3CCC(c4ccncc4)CC3)n2)cc1	1	5.2*	1	7	4	0	85	0	87	0
N#C/C(=C\c1ccc([N+](=O)[O-])o1)c1nc2ccccc2[nH]1	1	5.1*	i	55*	357*	-9	+	4	478*	2
O=C1c2cccc3c([N+](=O)[O-])ccc(c23)C(=O)N1c1ccc(Cl)cn1	3	2.1*	-33	-9	160	34	265*	1	177	0
CC/C(O)=C(\C#N)c1nnc2n1CCCCC2	1	6.7*	8	0	7	-6	106	0	95	0
CCNC(=S)N/N=C/c1cn(Cc2ccc(F)cc2)c2ccccc12	0	-2	-2	39	3	-9	.	.	.	.
CCOC(=O)N1CCN(C(=O)COC(=O)c2ccc(N(C)C)cc2)CC1	2	0	9	1	9	2	.	.	.	.
CC(C)CCN(C(=O)c1ccncc1)c1c(N)n(Cc2ccccc2)c(=O)[nH]c1=O	0	0	-5	0	1	-2	.	.	.	.
O=C(Nc1ccccc1Cl)c1ccccc1Oc1ccc(C(F)(F)F)cc1[N+](=O)[O-]	1	0.4*	-2	75*	847	-15	107	0	101	0
Cn1c(NNC(=O)C2CCCCC2)cc(=O)n(C)c1=O	1	0	10	2	10	35	.	.	.	.
COc1cccc(CNC(=O)C2CC(=O)N(c3ccc4c(c3)OCCO4)C2)c1 (centres undefined)	0	0	5	6	0	0	.	.	.	.
CC(Nc1nc(-c2ccccc2)nc2ccccc12)c1ccccc1 (centres undefined)	0	1.9*	32	7	28	27	100	0	106	0
COc1ccc(OCCSc2nnc(CCNC(=O)c3ccc(OC)cc3)n2C)cc1	1	24*	15	2	13	-1	105	0	106	0
CC1(C)CC(=O)C(C=Nc2ccc3[nH]ncc3c2)=C(O)C1	1	0	10	5	10	8	.	.	.	.
Cc1ccnc(NC(=O)Cc2ccc(-c3ccccc3)cc2)c1	1	0	-7	22	2	-3	.	.	.	.
SMILES	Bfl-1 A1 inh	Efflux pump inh	VLA-4 inh	AHR act	SUMO Mot1 rescue	ALR H2O2 inh	Cmpd fluor yeast	Mdr1 pump inh	CaCdr2 efflux inh	CaCdr1 efflux inh
COc1ccc2nc(NC(=O)c3ccoc3C)sc2c1	-10	7.5*	-3	-3	-61	-4	120	0	120	0
COc1ccc(-c2cn(-c3ccccc3)c(=S)[nH]2)cc1OC	-1	0	1	43	5	-7	.	.	.	.
COc1cccc(C2CC(=O)Nc3cc4c(cc32)CCC4)c1 (centres undefined)	0	0	7	3	45	-3	.	.	.	.
CC(=O)/C(=N\Nc1ccccc1)Sc1nnc(-c2ccccc2)n1-c1ccccc1	0	0	21	-2	-5	2	.	.	.	.
COc1cc(OC)c(NS(=O)(=O)c2ccc(Cl)c(C(=O)OC(C)C(=O)N3CCCC3)c2)cc1Cl (centres undefined)	0	7.6*	16	1	-13	-25	101	0	91	0
CC(=O)Nc1ccc(S(=O)(=O)Nc2ccc(S(=O)(=O)Nc3nccs3)cc2)cc1	0	0	3	-1	-4	-1	.	.	.	.
O=C(c1ccccc1)C1Oc2ccccc2C2CC(c3cccs3)=NN12 (centres undefined)	0	1.5*	-4	14	10	-5	120	0	117	0
O=C(NCCc1ccccn1)C(F)(F)C(F)(F)C(F)(F)C(F)(F)C(F)(F)C(F)F	1	0	15	2	46	2	.	.	.	.
O=C1/C(=C/c2cccc(Br)c2)SC(=S)N1/N=C/c1cc([N+](=O)[O-])ccc1O	0	0	-4	3	106	.	97	0	83	0
CCC(C)(C)n1nnnc1CN1CCC(c2nc3ccc(C)cc3[nH]2)CC1	0	1	-2	16	-4	-3	.	.	.	.
Cc1ccc(C)c(OCc2cc(C(=O)N3CCOCC3)no2)c1	0	0	-2	6	16	1	.	.	.	.
